Compounds with a hit are over-represented: about 0.86% of the library has one in this group of screens.
CDC25B-CDK2 inh: human CDC25B-CDK2/CyclinA binding inhibition. AID 1259370. actives 0.72% (n = 94,000). z-score (test concentration not listed). HTRF CDC25B-CDK2/CyclinA binding, anti-His/anti-Flag; stronger effect = higher value. P30305+P24941; in the data active means z-score above about 3.2
TAR Tat displ: HIV-1 TAR-Tat binding disruption. HIV-1 TAR RNA, Tat peptide displacement FRET; stronger effect = higher value. z-score (concentration not given with the values). actives 0.6% (n = 100,000); active means z-score of 3 or more in at least 2 runs
Large screens that a line does not name were inactive.

O=C(O)c1ccc(Nc2cc(N3CCOCC3)c3noc4c3c2C(=O)c2ccccc2-4)cc1	CDC25B-CDK2 inh 11.3, TAR Tat displ 31.5
CCn1c(C(=O)N2CCC(C(=O)N3CCCCC3)CC2)cc2occc21	none
O=C(CSc1ccc2nc(-c3ccccc3)cn2n1)Nc1ccc2c(c1)OCO2	none (no result: CDC25B-CDK2 inh)
O=c1c2cc3c(cc2nc2sc(Nc4cccc(Cl)c4)nn12)OCO3	none
O=C(O)c1cccc2c1C(=O)N(Cc1cccnc1)C2	none
FC(F)(F)c1cccc(-c2ccc(-c3nn4c(-c5ccco5)nnc4s3)o2)c1	none (no result: TAR Tat displ)
COC(=O)[C@@]1(C)CC[C@]2(C)CC[C@]3(C)C(=CCC4[C@@]5(C)CCC(O)C(C)(C)C5CC[C@]43C)C2C1 (stereo partly specified)	CDC25B-CDK2 inh 5.2 (no result: TAR Tat displ)
O=c1[nH]c2ccc(NCc3ccc4c(c3)OCO4)cc2[nH]1	none
CC(C)N(C(=O)CSc1cn(CC(=O)N2CCCCC2)c2ccccc12)C(C)C	none (no result: CDC25B-CDK2 inh)
Cc1cc2c(n1-c1ccc(C(=O)O)cc1)CCCC2	none
Cc1ccc(S(=O)(=O)Nc2ccc(O)c3cccnc23)cc1	CDC25B-CDK2 inh 8.33
CCC(C(=O)Nc1cccc(SC)c1)n1c(C)c2cnn(-c3ccccc3)c(=O)c2c1C (stereo unspecified)	none
Cc1cc2c(cc1S(=O)(=O)N1CCCCC1C)OCC(=O)N2 (stereo unspecified)	none (no result: CDC25B-CDK2 inh)
COc1ccc(N2CCN(C(=O)CCCc3nnc4n(C)c(=O)c5sccc5n34)CC2)cc1	none
Cc1c2c(=O)n(-c3nc4ccccc4s3)[nH]c2cc(=O)n1Cc1ccc(C(=O)O)cc1	TAR Tat displ 24
O=C(Cn1cnc2nc3c(cc2c1=O)CCCC3)NCc1ccc2c(c1)OCO2	none (no result: CDC25B-CDK2 inh)
CN(C)c1ccc(/C=N/NC(=O)CC#N)cc1	none (no result: TAR Tat displ)
Cc1ccc(CNCCc2csc3c2CCCC3)cc1	none (no result: CDC25B-CDK2 inh)
CCCCn1c(=O)c2c(nc3n2CCN3c2ccc(C)cc2)n(C)c1=O	none (no result: CDC25B-CDK2 inh)
Cc1cc(C)cc(NC(=O)C(C)n2nc(C)c3sc4ccccc4c3c2=O)c1 (stereo unspecified)	none
CCOc1ccc(C2C3=C(CCCC3=O)NC3=C2C(=O)c2ccccc23)cc1 (stereo unspecified)	none
CCc1cc(Sc2ccccc2N)n2ncnc2n1	none (no result: CDC25B-CDK2 inh)
COc1cc(C2CC(=O)N3CN(Cc4ccco4)CSC3=C2C#N)ccc1OCc1ccccc1 (stereo unspecified)	none
Cc1nc2ccc(Cl)cn2c(=O)c1NC(=O)Cc1ccc(F)cc1	none (no result: CDC25B-CDK2 inh)
CCc1ccc(-c2cc(C)no2)cc1S(=O)(=O)N1CCN(c2ccc(N3CCOCC3)nn2)CC1	none (no result: CDC25B-CDK2 inh)
COc1cc(C2CC(=O)N3CN(C)CSC3=C2C#N)ccc1OCc1ccccc1 (stereo unspecified)	CDC25B-CDK2 inh 4.1
Cc1ccc2cc(NC(=O)C3CC(=O)N(Cc4ccc(F)cc4)C3)ccc2n1 (stereo unspecified)	CDC25B-CDK2 inh 6.6 (no result: TAR Tat displ)
Nc1cccnc1Nc1ccccc1	none
CC(Sc1nc2c(c(=O)[nH]1)CCCC2)C(=O)Nc1ccc(Br)cc1 (stereo unspecified)	TAR Tat displ 13
CN(C)c1ccc(C2Nc3ccccc3NC3=C2C(=O)CC(c2cccs2)C3)cc1 (stereo unspecified)	CDC25B-CDK2 inh 7.4
O=C(Cn1ncc2c3ccccc3n(Cc3ccccc3F)c2c1=O)N1CCc2ccccc21	none
CC1CCCCN1C(=O)CSc1nc(-c2ccco2)nc2cc(=O)[nH]n12 (stereo unspecified)	none (no result: CDC25B-CDK2 inh)
Cc1sc2c(c1C)CSC(C(=O)NCCN1CCCC1)=C2	TAR Tat displ 6.3 (no result: CDC25B-CDK2 inh)
O=C1NC(=O)/C(=C/c2ccc(-c3ccc(F)cc3O)o2)S1	none (no result: TAR Tat displ)
COc1ccccc1C1CC(=O)N2CN(Cc3ccco3)CSC2=C1C#N (stereo unspecified)	none
Cc1cccc(Nc2nc(-c3ccncc3)cs2)n1	none
O=c1oc(-c2ccccc2)cc(Cl)c1Cl	CDC25B-CDK2 inh 13.8
Cc1cccc(Nc2nc(-c3ccc(O)c(O)c3)cs2)n1	TAR Tat displ 16
CC(=O)N1CCN(CCn2c(C)c3c(=O)n(-c4nc5ccccc5s4)[nH]c3cc2=O)CC1	none
COc1ccc(-c2nc(=S)c3c([nH]2)Oc2ccccc2C3)cc1O	CDC25B-CDK2 inh 10
COc1ccc(C2CC(=O)N3CN(CCC(C)C)CSC3=C2C#N)cc1 (stereo unspecified)	none
CCCCN1C(=O)C(O)(CC(=O)c2ccccc2)c2ccccc21 (stereo unspecified)	CDC25B-CDK2 inh 12
CCOc1ccc(Nc2nc(-c3ccccn3)cs2)cc1	CDC25B-CDK2 inh 19 (no result: TAR Tat displ)
Cc1ccccc1-c1noc(-c2cccnc2NCc2ccccc2)n1	none
OCCCNc1ncnc2c1c(-c1ccccc1)cn2-c1ccccc1	none (no result: CDC25B-CDK2 inh)
O=C1C2=C(NC3=C(C(=O)c4ccccc43)C23C(=O)Nc2ccccc23)c2ccccc21	CDC25B-CDK2 inh 12 (no result: TAR Tat displ)
CCC(C)C1NC(=S)N(Cc2ccccc2)C1=O (stereo unspecified)	none (no result: TAR Tat displ)
CN(C)c1cc(-c2cccc([N+](=O)[O-])c2)oc(=O)c1Cl	none (no result: TAR Tat displ)
N#CC1=C2SCN(Cc3ccco3)CN2C(=O)CC1c1cccc(F)c1 (stereo unspecified)	none
CCCCCn1c(=O)c2c(nc3n2CCN3c2ccc(C)cc2)n(C)c1=O	TAR Tat displ 5.2 (no result: CDC25B-CDK2 inh)
CC(C)(C)C1(O)C(=O)Nc2ccccc21 (stereo unspecified)	none
O=C(COc1ccccc1)Nc1nn2c(-c3ccco3)nnc2s1	TAR Tat displ 32
N#CC1=C2N=C(N)c3ccccc3N2C2=C(C(=O)CCC2)C1c1ccccc1Cl (stereo unspecified)	none
O=C(CCc1nc2sc3c(c2c(=O)[nH]1)CCCCC3)N1CCc2ccccc2C1	none (no result: CDC25B-CDK2 inh)
Cc1ccc2nc(NC3=NCN(C(C)C)CN3)nc(C)c2c1	CDC25B-CDK2 inh 8.1
Cn1cnc(S(=O)(=O)N2CCCC(C(=O)Nc3ccc(F)cc3)C2)c1 (stereo unspecified)	none (no result: CDC25B-CDK2 inh)
O=C(O)c1ccccc1Nc1cccc2c1C(=O)c1cccc(Nc3ccccc3C(=O)O)c1C2=O	TAR Tat displ 19 (no result: CDC25B-CDK2 inh)
Cn1nc(C(=O)N2CCC(N3CCCCC3)CC2)c2c1-c1ccccc1SC2	none
CC(=O)N1N=C(c2cc(C3CC3)nc3ccccc23)OC1c1ccc2c(c1)OCO2 (stereo unspecified)	TAR Tat displ 4.39 (no result: CDC25B-CDK2 inh)
COc1ccc(OC)c(NC(=O)NCc2c(-n3cccc3)sc3c2CCN(C)C3)c1	none (no result: CDC25B-CDK2 inh)
CCSc1ncc2c(=O)n(CC(=O)NCc3ccc4c(c3)OCO4)cnc2n1	TAR Tat displ 13 (no result: CDC25B-CDK2 inh)
Cc1ccc(C)n1-c1cc(C(=O)O)cc(C(=O)O)c1	TAR Tat displ 17
COc1ccc(OC)c2c(C)cc(N3CCN(S(=O)(=O)c4ccc(C)cc4)CC3)nc12	TAR Tat displ 7.8
CCCCN1C(=O)C(O)(CC(=O)c2ccc(C(C)C)cc2)c2ccccc21 (stereo unspecified)	none
Cc1ccc(-c2nnc3n(CC(C)C)c(=O)c4ccccc4n23)s1	none
O=C1c2ccccc2-c2onc3c(N4CCOCC4)cc(Nc4ccc5c(c4)OCO5)c1c23	none
Cc1noc(-c2ccccc2)c1NC(=O)NCC1COc2ccccc2O1 (stereo unspecified)	CDC25B-CDK2 inh 7 (no result: TAR Tat displ)
COc1ccc(-c2cc(C(F)(F)F)n3nc(C(=O)O)cc3n2)cc1	none (no result: CDC25B-CDK2 inh)
CC(C)(C)NC1=NCCNC12CCN(S(=O)(=O)c1ccc(Br)cc1)CC2	none (no result: CDC25B-CDK2 inh)
CCc1nnc(SC(CC)C(=O)NCc2ccc(C)cc2)c2cc3occc3n12 (stereo unspecified)	none (no result: CDC25B-CDK2 inh)
O=C(Cc1ccccc1)Nc1nn2c(-c3ccccc3)nnc2s1	none

High-throughput results from PubChem.
